From PubChem BioAssay come the findings set out here.

Assay [1] in a line: liver-stage malaria parasite load reduction – cell-based, known kinase inhibitor set, luminescence, hepatoma host viability (AID 624392).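 Further: infected cells incubated roughly two days before readout.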 The following applies: Plasmodium liver stage in hepatoma cells, luciferase luminescence, concentration not given here; liver cell % of control: measured here: host liver cell viability; parasite % of control: stronger effect = lower value.
Assay [2] in a line: altered dexamethasone sensitivity, NF-kB reporter, cell-based, luciferase, IL-1B stimulus (AID 624486).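 On percent of negative control (+Dex): 100% = mean signal of vehicle control wells on the plate.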 Conditions: IL-1B + dexamethasone, luminescence; percent of negative control (+Dex): actives lie on both sides, concentration not given here; z-score: measured here: IL-1B alone, no Dex.
Assay [3] is described as follows: C. elegans survival during P. aeruginosa infection – whole organism (AID 651566).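 Further: tested at 14 µM; sign flipped so higher z means a lower ratio.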 The following applies: C. elegans killed by P. aeruginosa, survival ratio.
Assay [4] in a line: pro-inflammatory signaling induction in mouse macrophages – cell-based, murine, luminescence (AID 652131). Conditions: murine macrophage pro-inflammatory reporter, stronger effect = higher value.
Assay [5] deals with Cellular tumor antigen p53 (Homo sapiens) (UniProt P04637). The assay can be described thus: GFP-p53 level modulators in HPV16+ cells – imaging, known kinase inhibitor set, EGFP/DsRed ratio (AID 1053116).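 Further: cells exposed to compounds for 24 h at 37 °C before reading.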 The following applies: GFP-p53 stability, stronger effect = higher value; EGFP object count: measured here: GFP-p53 positive objects count.
Assay [6] in a line: inducers of IRF3 signaling, differentiated THP-1 – cell-based, PMA-stimulated THP-1, luminescence (AID 1053176). Conditions: PMA-differentiated THP-1, IRF3 reporter luminescence; stronger effect = higher value.
The nature of assay [7]: MELAS cybrid and Rieske KO viability enhancers – cell-based, MELAS cybrids, Rieske KO mouse fibroblasts, CellTiter-Glo, primary screen (AID 1508586;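 active means mean z-score across replicates of 1.96 or higher in either the MELAS or the Rieske mutant cell line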;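 further: z relative to plate mean and SD of compound and empty wells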). Conditions: low glucose. On the technique in general: In ATP-based viability assays light output follows the ATP content of the culture.
Setting [8] is: MELAS cybrid survival, CellTiter-Glo 48 h, stronger effect = higher value.
Where [9] appears, read: Rieske KO mouse fibroblast survival, CellTiter-Glo 72 h.

Active and inactive are the calls of the source. Unless noted, how the calls were made is not given here.

Sequence of Cellular tumor antigen p53 (Homo sapiens) (P04637 whole entry, looked up): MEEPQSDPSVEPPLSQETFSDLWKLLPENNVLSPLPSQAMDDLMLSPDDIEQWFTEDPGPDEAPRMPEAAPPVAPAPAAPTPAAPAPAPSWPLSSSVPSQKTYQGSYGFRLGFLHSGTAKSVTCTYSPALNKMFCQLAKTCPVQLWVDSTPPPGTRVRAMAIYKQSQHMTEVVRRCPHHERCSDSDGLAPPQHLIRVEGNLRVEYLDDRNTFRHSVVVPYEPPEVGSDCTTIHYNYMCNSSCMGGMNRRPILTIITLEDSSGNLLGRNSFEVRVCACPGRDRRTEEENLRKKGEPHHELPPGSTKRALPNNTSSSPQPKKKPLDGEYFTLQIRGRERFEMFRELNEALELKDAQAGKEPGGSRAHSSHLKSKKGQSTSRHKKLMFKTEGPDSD

In turn, `COc1cccc(-c2c[nH]c3c(N/N=C/c4ccncc4)ncnc23)c1` registered a liver cell % of control in assay [1] of 72.3%. In assay [1], the parasite % of control is 30.4% (inactive). For the same compound, the percent of negative control (+Dex) in assay [2] was 129% (inactive). Also, the z-score in assay [2] was -0.36; in assay [3], -0.245 (inactive); in assay [4] it was -1.59 (inactive); in assay [7] (setting [8]) it was -0.187 (inactive); in assay [7] (setting [9]), 0.000787. Also, the EGFP object count in assay [5] was 4. Moreover, in assay [5], the EGFP/DsRed ratio was 0.121 (inactive). In assay [6], the fraction signal is 0.002 (inactive).
As to `Cc1ccccc1C1=C(c2cn(C)c3ccccc23)C(=O)NC1=O`, in assay [1], the liver cell % of control worked out at 136% and the parasite % of control was 37% (inactive). In assay [2], the percent of negative control (+Dex) is 96% (inactive) and the z-score is -1.4. Further, in assay [5], the EGFP object count amounted to 22 and the EGFP/DsRed ratio is 0.4 (inactive). For the same compound, the fraction signal in assay [6] was 0.0035 (inactive).
For the compound `Cn1cc(C2=C(c3cn(C)c4ncccc34)C(=O)NC2=O)c2ccccc21`, in assay [1], the liver cell % of control came out at 95.3% and the parasite % of control is 38.8% (inactive). Further, in assay [2], the percent of negative control (+Dex) is 100% (inactive) and the z-score is -0.87. Also, in assay [5], the EGFP object count was 20 and the EGFP/DsRed ratio is 0.579 (inactive). In assay [6], the fraction signal was -0.009 (inactive).
As for `O=C1NC(=NC2CC2c2ccccc2)SC1=Cc1ccc2ncccc2c1` (centres undefined), in assay [1], the liver cell % of control came to 193% and the parasite % of control is 10.6% (inactive). Also, in assay [2], the percent of negative control (+Dex) was 64% (active) and the z-score was -4.3. In assay [5], the EGFP object count is 3 and the EGFP/DsRed ratio was 0.221 (inactive). Further, in assay [6], the fraction signal is -0.0115 (inactive).
In assay [1], `O/N=C1/CCc2cc(-c3nc(C4CCNCC4)[nH]c3-c3ccncc3)ccc21` had a liver cell % of control of 105%. Also, in assay [1], the parasite % of control was 174% (inactive). In addition, the percent of negative control (+Dex) in assay [2] was 128% (inactive). The z-score in assay [2] is 0.995; in assay [3], 0.24 (inactive); in assay [4] it was 3.12 (inactive); in assay [7] (setting [8]), -1.26 (inactive); in assay [7] (setting [9]), -0.635. Also, the EGFP object count in assay [5] turned out to be 1. Further, in assay [5], the EGFP/DsRed ratio was 0.00487 (inactive). For the same compound, the fraction signal in assay [6] is 0.001 (inactive).
As to `Cn1c(=O)c(Oc2ccccc2F)cc2cnc(NC3CCOCC3)nc21`, in assay [1], the liver cell % of control came to 116% and the parasite % of control is 49.5% (inactive). For the same compound, in assay [2], the percent of negative control (+Dex) was 107% (inactive) and the z-score amounted to 0.09. Further, in assay [5], the EGFP object count is 7 and the EGFP/DsRed ratio was 0.313 (inactive). Besides, the fraction signal in assay [6] was 0.001 (inactive).
As to `CCn1c(=O)c(Oc2ccc(F)cc2F)cc2cnc(NC3CCOCC3)nc21`, in assay [1], the liver cell % of control worked out at 103% and the parasite % of control was 55.7% (inactive). Also, in assay [2], the percent of negative control (+Dex) was 85.5% (inactive) and the z-score was -0.82. Also, in assay [5], the EGFP object count stood at 3.5 and the EGFP/DsRed ratio was 0.0988 (inactive). Also, the fraction signal in assay [6] was -0.005 (inactive).
On to `Cn1cc(C2=C(c3cn(CCCO)c4ccccc34)C(=O)NC2=O)c2ccccc21`, for which, in assay [1], the liver cell % of control came out at 101% and the parasite % of control is 33.3% (inactive). Moreover, in assay [2], the percent of negative control (+Dex) is 115% (inactive) and the z-score is -0.1. Besides, in assay [5], the EGFP object count turned out to be 9.5 and the EGFP/DsRed ratio is 0.221 (inactive). Further, the fraction signal in assay [6] is 0.0055 (inactive).
On to `Cn1c(-c2ccncc2)c(-c2ccc(F)cc2)c2ncccc21`, for which, in assay [1], the liver cell % of control turned out to be 100% and the parasite % of control was 44.7% (inactive). In assay [2], the percent of negative control (+Dex) is 104% (inactive) and the z-score came to 1.04. In assay [5], the EGFP object count was 3 and the EGFP/DsRed ratio is 0.0799 (inactive). Besides, the fraction signal in assay [6] was -0.0005 (inactive).
Consider `N#Cc1c(C(=O)c2ccccc2)cnn1-c1ccccc1`, for which, in assay [1], the liver cell % of control stood at 104% and the parasite % of control is 56.2% (inactive). Moreover, in assay [2], the percent of negative control (+Dex) was 106% (inactive) and the z-score turned out to be 1.11. Also, in assay [5], the EGFP object count amounted to 7 and the EGFP/DsRed ratio is 0.125 (inactive). The fraction signal in assay [6] is -0.007 (inactive).
For the compound `Cc1ccc(C)c(C2=C(c3cn(C)c4ccccc34)C(=O)NC2=O)c1`, in assay [1], the liver cell % of control was 166% and the parasite % of control was 33% (inactive). Moreover, in assay [2], the percent of negative control (+Dex) was 102% (inactive) and the z-score was -1.65. Further, in assay [5], the EGFP object count was 33.5 and the EGFP/DsRed ratio was 0.361 (inactive). Also, the fraction signal in assay [6] was 0.0035 (inactive).
Regarding `Cn1c(=O)c(Sc2ccccc2F)cc2cnc(NC3CCOCC3)nc21`, in assay [1], the liver cell % of control was 103% and the parasite % of control was 68.5% (inactive). For the same compound, in assay [2], the percent of negative control (+Dex) was 107% (inactive) and the z-score was 0.685. For the same compound, in assay [5], the EGFP object count worked out at 2 and the EGFP/DsRed ratio was 0.0407 (inactive). The fraction signal in assay [6] is -0.0075 (inactive).
Turning to `COc1cccc(C2=C(c3cn(C)c4cccc(OC)c34)C(=O)NC2=O)c1`, in assay [1], the liver cell % of control is 91.4% and the parasite % of control was 121% (inactive). In assay [2], the percent of negative control (+Dex) is 99% (inactive) and the z-score worked out at 0.35. Moreover, in assay [5], the EGFP object count was 9 and the EGFP/DsRed ratio is 0.102 (inactive). The fraction signal in assay [6] was 0.0015 (inactive).
Consider `Cn1cc(C2=C(c3cn(C)c4cc(C(=O)O)ccc34)C(=O)NC2=O)c2ccccc21`, for which, in assay [1], the liver cell % of control stood at 145% and the parasite % of control was 38.3% (inactive). In addition, in assay [2], the percent of negative control (+Dex) is 99% (inactive) and the z-score was 0.65. Moreover, in assay [5], the EGFP object count was 2.5 and the EGFP/DsRed ratio was 0.485 (inactive). In addition, the fraction signal in assay [6] was 0.0035 (inactive).
In the case of `Nc1c(C(=O)c2ccc(C#CCN3CCOCC3)cc2)cnn1-c1ccc(F)cc1`, in assay [1], the liver cell % of control is 110% and the parasite % of control is 75.7% (inactive). Further, in assay [2], the percent of negative control (+Dex) was 106% (inactive) and the z-score amounted to 1.64. In addition, in assay [5], the EGFP object count was 4.5 and the EGFP/DsRed ratio is 0.119 (inactive). Also, in assay [6], the fraction signal is 0.01 (inactive).
`CC(=O)N1CCC(Nc2ncc3cc(Oc4ccc(F)cc4F)c(=O)n(C)c3n2)CC1`: in assay [1], the liver cell % of control amounted to 113% and the parasite % of control was 81.4% (inactive). In addition, in assay [2], the percent of negative control (+Dex) was 102% (inactive) and the z-score amounted to 0.13. Besides, in assay [5], the EGFP object count was 2 and the EGFP/DsRed ratio was 0.0142 (inactive). For the same compound, the fraction signal in assay [6] is -0.005 (inactive).
With `O=C1NC(=NCCc2ccc(Cl)cc2)SC1=Cc1ccc2ncccc2c1`, in assay [1], the liver cell % of control is 108% and the parasite % of control was 53.8% (inactive). For the same compound, in assay [2], the percent of negative control (+Dex) is 95% (inactive) and the z-score turned out to be 0.425. Besides, in assay [5], the EGFP object count was determined as 6.5 and the EGFP/DsRed ratio was 0.259 (inactive). Moreover, in assay [6], the fraction signal was -0.0075 (inactive).
Consider `Cn1cc(C2=C(c3c4n(c5ccccc35)CCCCC4)C(=O)NC2=O)c2ccccc21`, for which, in assay [1], the liver cell % of control is 80.1% and the parasite % of control is 66.1% (inactive). Further, in assay [2], the percent of negative control (+Dex) was 100% (inactive) and the z-score was -0.31. In assay [5], the EGFP object count turned out to be 7 and the EGFP/DsRed ratio is 0.223 (inactive). Besides, the fraction signal in assay [6] is -0.005 (inactive).
